Compound activity: PubChem, National Center for Advancing Translational Sciences (NCATS)
Most compounds without a hit are left out; they make up all but 10% or so of the library.
GLS inhibitor: qHTS for Inhibitors of Glutaminase (GLS). Glutaminase kidney isoform, mitochondrial (Homo sapiens), O94925. GLS enzymatic activity, qHTS titration. Potency, µM (titrated, usually from 45.5 µM), for inactives: top-dose activity change, negative = inhibition, hits mostly inhibitors. actives 0.21% (n = 410,000); also: % is scaled to controls: 0 for no effect and ±100 for the full control effect
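Enzyme dispensed in phosphate buffer (45 mM, pH 8.2, 0.02% Tween-20), compounds pinned in, then 1 mM L-glutamine solution and the glutamate oxidase–HRP–Amplex Red mix added; fluorescence read immediately and again after 30 min at room temperature.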
G9a inh: qHTS Assay for Inhibitors of Histone Lysine Methyltransferase G9a | Histone-lysine N-methyltransferase EHMT2 (Homo sapiens), Q96KQ7 | G9a H3K9 monomethylation, AlphaScreen, 2 h | Potency, µM (doses to about 102 µM), for the others: top-dose activity, negative = inhibition, most hits filed as inhibitors | actives 8.8% (n = 350,000); also: % is scaled to controls: 0 for no effect and ±100 for the full control effect; nearly all actives have a fitted effect of over 75% in size
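Quantitative HTS format: methyltransferase activity on a biotin-tagged H3K9 peptide is measured by AlphaScreen, using a rabbit anti-monomethyl-H3K9 antibody with streptavidin donor and anti-IgG acceptor beads. Final levels are 20 nM enzyme, 500 nM peptide, 20 uM SAM; 2 h RT.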
BAZ2B block: qHTS Assay for Inhibitors of BAZ2B; Bromodomain adjacent to zinc finger domain protein 2B (Homo sapiens), Q9UIF8; AlphaScreen BAZ2B-H3K14Ac peptide displacement; Potency, µM (doses to about 114 µM), inactives show at the top dose activity change, negative = inhibition, hits mostly inhibitors; actives 4.4% (n = 360,000); AID 504333, 2011; also: % is scaled to controls: 0 for no effect and ±100 for the full control effect; nearly all actives have a fitted effect of over 60% in size
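Compounds, titrated to a top concentration of 110 uM, were incubated 30 min at room temperature with preformed BAZ2B/acetyl-K14 H3 peptide complex (50 nM each). Proximity signal was measured by AlphaScreen after 20 min with beads.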
JMJD2A Tudor inh: qHTS Assay for Inhibitors of JMJD2A-Tudor Domain. Lysine-specific demethylase 4A (Homo sapiens), O75164. AlphaScreen JMJD2A-Tudor / H3K4me3 peptide binding. Potency, µM (highest dose often 114 µM), without a hit: top-dose activity change, negative = inhibition, most hits filed as inhibitors. actives 4.4% (n = 390,000). AID 504339, 2011; also: % is scaled to controls: 0 for no effect and ±100 for the full control effect; nearly all actives have a fitted effect of over 50% in size
HP1b chromo inh: HTS for Inhibitors of HP1-beta Chromodomain Interactions with Methylated Histone Tails; AID 540317, 2011; Potency, µM (top dose mostly 114 µM), for the others: at the top dose activity change, negative = inhibition, most hits filed as inhibitors; AlphaScreen HP1-beta / biotin-H3K9me3 peptide binding; Chromobox protein homolog 1 (Homo sapiens), P83916; actives 0.56% (n = 390,000); also: nearly all actives have a fitted effect of over 70% in size
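Compound inhibition of the preformed complex between 50 nM HP1-beta and 50 nM biotinylated H3K9me3 peptide was read by AlphaScreen. Buffer was PBS pH 7.4 with 0.01% Tween-20. Incubations ran 30 min at room temperature, with 10 ug/mL donor/acceptor beads.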
The depositor's hits bear a star; ? = inconclusive; / = not tested or not shown; ! = a repeat was not active; [ ] = dose if it differs, or a comment. Calls follow the shape of the dose curve; as a rule, active = well fitted curve in the direction sought with a large enough effect; inconclusive = small, poorly fitted or top-dose-only effect, or another doubt; inactive = no such curve, though single readings can be large; an effect the other way counts as inactive or inconclusive. Potency is read from the fitted curve at half-maximal effect.

SMILES	GLS inhibitor	G9a inh	BAZ2B block	JMJD2A Tudor inh	HP1b chromo inh
Cc1sc(NC(=O)CN(Cc2ccccc2)C(=O)C2CC2)c(C(N)=O)c1C	4%	-5%	1%	-10%	27%
CN(CC(=O)Nc1ccc(N2CCOCC2)cc1)C(=O)CCNC(=O)c1ccc(Br)cc1	-7%	45µM*	-13%	-13%	3%
C#CCOCCOCCOCCNc1nc(N2CCN(C(=O)[C@H](CO)n3cc([C@@H](N)C(C)C)nn3)CC2)nc(N2CCN(C(=O)[C@H](CO)n3cc([C@@H](N)C(C)C)nn3)CC2)n1	6%	/	/	79µM*	23%
S=c1nc(-c2ccccc2)n(CCN2CCOCC2)c2c1CCCC2	1%	4%[59 µM]	/	-7%	38%
CCN1CCN(Cc2ccc(C(=O)Nc3ccc(C)c(NCc4cnc(NC(=O)OC)cn4)c3)cc2C(F)(F)F)CC1	-5%	?	-26%	-30%	21%
CC(=O)N/N=C/C1=CCC2CC1C2(C)C (centres undefined)	10%	16%	/	-6%	12%
COc1ccc(NC(=O)COc2ccccc2C)cc1S(=O)(=O)N1CCCCC1	3%	50µM*	-4%	-27%	17%
Cc1ccccc1-c1nc(SCC(=O)NCC2CCCO2)c2c(=O)n(C)c(=O)n(C)c2n1 (centres undefined)	-3%	16%[59 µM]	7%	-11%	16%[57 µM]
C=CCn1c(SCC(=O)Nc2ccc3c(c2)OCCO3)nnc1-c1ccccn1	3%	-2%	?	89µM*	11%
CCSc1nnc2c(n1)OC1(CCCC1)Nc1ccccc1-2	-2%	35µM*	5%	-19%	40%
O=C(/C=C/c1cccs1)NC(=S)Nc1ccccc1	-2%	/	32µM*	?	2%
S=C(NCCN1CCOCC1)C(=S)NCCN1CCOCC1	9%	/	/	?	4%[57 µM]
COc1ccccc1/C=N/Nc1nc(C)cc(=O)[nH]1	6%	/	/	/	/
COc1ccc(S(=O)(=O)NC2CC2)cc1Br	-3%	/	2%	3%	35%
CCc1nnc(NC(=O)CN2C(=O)c3ccccc3S2(=O)=O)s1	29%	-8%[59 µM]	-5%	-36%	15%
O=C1OCC(CO)(CO)N=C1NNc1cc(Cl)ccc1Cl	18%	50µM*	2%	-19%	-10%
Cc1cc(C)cc(NC(=S)N(CCN2CCCCC2)Cc2ccco2)c1	2%	-40%[59 µM]	?	?	-9%
N#C/C(C(=O)c1ccccc1)=C1/SC=C(N)N1c1ccccc1	/	?	45µM*	/	/
COc1cc([N+](=O)[O-])c2ncccc2c1	/	/	/	-19%	24%
Cn1nc(C(=O)NCc2ccc(F)cc2)c2c1-c1ccccc1SC2	2%	14µM*	10µM*	28µM*	?
C=CCNC(=S)N/N=C/c1cn(C)c2ccccc12	?	/	-25%	56µM*	?
Cc1cnc(C(=O)OCC(=O)c2c(N)n(CC(C)C)c(=O)n(C)c2=O)cn1	14%	17%	8%	-7%	20%
CCCCn1c(=O)[nH]c(=O)c2c1nc(-c1ccc(OC)c(Br)c1)n2CC(C)C	6%	?	-22%	-27%	2%
COc1ccccc1NS(=O)(=O)c1cccc(-n2c(O)c(C=Nc3ccccc3C(=O)O)c3ccccc3c2=O)c1	-12%	45µM*	40µM*	56µM*	?
Cc1n[nH]c(=O)c2c(NC(=O)CSc3ccc(F)cc3)oc(C)c12	-11%	-50%	3%	-17%	12%
SMILES	GLS inhibitor	G9a inh	BAZ2B block	JMJD2A Tudor inh	HP1b chromo inh
CCOc1ncccc1C(=O)OCC(=O)Nc1cc(S(=O)(=O)N(CC)CC)ccc1C	-10%	2%	-1%	-15%	3%
CCCOc1ccc(C(=O)N2CCN(c3ccc(N)cc3Cl)CC2)cc1	-7%	?	?	-10%[11.4 µM]	-12%
COc1c(-c2ccc(O)c(O)c2)oc2cc(O)cc(O)c2c1=O	?	-22%[12.7 µM]	35µM*	?	2%
C[n+]1ccc(/C=C/c2ccc(Br)cc2)cc1	-6%	?	56µM*	-3%	14%
Nc1cc(C(=O)OCC(=O)N2CCCC2=O)ccc1Cl	-1%	7%	13%	-16%	7%
Cc1ccc(S(=O)(=O)N2CCC(C(=O)Nc3ccccc3N3CCCC3)CC2)c(C)c1	15%	?	-4%	?	-13%
COC(=O)c1nc(NC(=O)c2ccccc2Br)n[nH]1	11%	?	-11%	-4%	34%
COc1cc(C(=O)Nc2ccc(NC(=O)c3ccccc3)nc2)cc(OC)c1OC	-14%	17%	?	-6%	22%
COc1cc(OC)cc(C(=O)N[C@H](C(=O)Nc2nc3ccc(S(C)(=O)=O)cc3s2)C(C)C)c1	-2%	40µM*	-13%	-8%	58%
CN(C)CCOc1ccc2ccccc2c1	-9%	11µM*	45µM*	10µM*	?
CCCNc1nc2c(c(=O)[nH]c(=O)n2C)n1CCc1ccccc1	9%	-2%	11%	-12%	50%
Cc1[nH]c2ccccc2c1/C=N/NC(=O)CCC(=O)NCc1ccccc1	?	-6%	-21%	11µM*	-24%
CCOc1ccc(NC(=O)C(c2ccccn2)N(C(=O)CCl)c2ccc(OCC)cc2)cc1 (centres undefined)	18%	3.5µM*	?	?	-28%
CCn1nnnc1NCc1ccc(SC)cc1	0%	16%[59 µM]	7%	-6%	29%
CC(=O)OCCn1c2nc(=O)[nH]c(=O)c-2nc2cc(C)c(C)cc21	-11%	-23%	7%	-24%	27%
COc1cccc(OC)c1OCC(O)CN1CCN(c2ccccc2F)CC1 (centres undefined)	6%	28%[2.33 µM]	1%	-2%	63%
CCOc1ccc(CCNC(=O)c2ccc3c(=O)[nH]c4c(C(=O)NC(C)C)sc(=S)n4c3c2)cc1	?	45µM*	?	9%	20%
CCCN(C(=O)Cc1nc(N)n[nH]1)C1(C(=O)Nc2c(C)cccc2C)CCCCC1	2%	-4%[12.7 µM]	79µM*	-35%	43%
Cc1cc(C)n(-c2nc(C)c(C)c(=O)n2CC(=O)Nc2cccc([N+](=O)[O-])c2)n1	-10%	6.3µM*	-11%	?	7%
Nc1ccn([C@@H]2O[C@H](CO)[C@@H](O)C2O)c(=O)n1 (some centres undefined)	-15%	11µM*!	3%	1%	20%
CCCCCCn1c(SCC(=O)NC2CCS(=O)(=O)C2)nc2ccccc2c1=O (centres undefined)	7%	/	/	/	/
O=C1CC(/C=C/c2ccncc2)=Nc2ccccc2N1	2%	40µM*	-20%	-12%	37%
CC(C)OC(=O)N(C)C[C@@H]1OCc2cnnn2CCCC(=O)N([C@@H](C)CO)C[C@H]1C	0%	/	/	/	/
NNC(=O)c1cc(C2CC2)nc2ccc(Br)cc12	2%	6%	0%	-14%	18%
Cc1nc(=S)c2ccccc2[nH]1	-1%	?	3%	-13%	64%
O=C1CC(=O)C(n2cncn2)C(c2cccc(Cl)c2)C1 (centres undefined)	4%	/	4%	-13%	14%
O=C(O)C(Cc1ccccc1)N1C(=O)/C(=C/C=C/c2ccco2)SC1=S (centres undefined)	-27%	/	8.9µM*	10µM*	10µM*
